Data published in the supplement of paper PMC11417369.
Over roughly 25,000 sequences, “ln(normalized median fluorescence intensity)” has its median near 9.3; the highest 2% begin near 10. The full list was thinned out, with the highest values kept by preference.

What follows are sequences tested on PF3D7_0420300 AP2 domain 1 (GST-tagged) (assay: gcPBM binding intensity (ln(normalized median fluorescence intensity)); higher = stronger DNA binding).
Procedure, shortened: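 GST-tagged P. falciparum DNA-binding domains produced in E. coli were incubated for 1 h on an Agilent 4 × 180k array of primer-extended double-stranded 36-bp intergenic genomic probes with negative controls. Binding intensity is the highest Masliner-normalised natural-log median intensity across replicate spots of either probe orientation, with bound protein detected by Alexa488 anti-GST antibody at 488 nm.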

Sequence	gcPBM binding intensity (ln)
TATATATATATATATACACACACACCCATATATATA [CACACA_site8812]	9.94
AATACCCAAGGACACACACACACATATATATATATA [CACACA_site8345]	10.2
CAAAAATAAAAGAAATGTACAAAAAATAATAAAAAA [XGTACX_site6597]	9.43
GAAATGGGTAAACATACACACACACCGATATATATA [CACACA_site8610]	9.93
CAAATACACGGACACACACACACAAAAAAAAAAAAA [CACACA_site6385]	10.1
CATATACTCGGACACACACACACACCGACAAAAAAA [CACACA_site4433]	10.1
CATACACGCGGACACACACACACACGCATATATAAC [CACACA_site6427]	10.4
TTTTATATATTATATACACACATATATATATATATA [CACACA_site2999]	9.29
TTCTTCAAGGAAAACACATGCGCATTTTCACCAATT [TGCATGCA_site11]	9.15
GTTCATAAATTAAACACACACACACCGCTGGATACC [CACACA_site5779]	10.1
TTTCTTAAAATGTTATGTACATATTTCGTTTCAAAG [XGTACX_site6102]	9.01
AGTATACACGAACACACACACACATATATAAATATA [CACACA_site6913]	10.3
TAGTATTTATATGATTAACACACATATGGGTATTAA [CACACA_site8363]	9.28
ATTCATATGAAACACACACACACACCCATAAAAAAA [CACACA_site3246]	10.1
GTTCATAAATTAAACACACACACACCCCTGGATACC [CACACA_site3331]	10.2
TTAATCCACAGACACACACACACAAAATAAAATACA [CACACA_site244]	10.2
AATAATATTAATAAAAGTACATGTGTAATATATATA [XGTACX_site5922]	9.51
TATACATACATACATACACACACACCGATATATATA [CACACA_site7896]	10.1
CAAATACATGGACACACACACATATACAGATATATA [CACACA_site5854]	10
TGAAAGAACCTGATTACACACATAAATTATATATAT [CACACA_site26]	9.54
TATATACACATATATAAACACACAAAAAAAAAAAAA [CACACA_site8626]	9.6
TATTTTAATTTTTGTTGTACGCAAATGTGAGGGCAT [XGTACX_site4663]	9.17
AAAAAATAAATAAATACACACAAATCTATATTTATA [CACACA_site7243]	9.51

Sequence	gcPBM binding intensity (ln)
CTCAACAAAATATGAGTGCATTGTTATTACATATAT	9.32
CTATATGTATAAAGTTGTACAGTTTTTCAAAGTTAA [XGTACX_site6652]	9.03
AAAAAAAAAAAACACACACACAAATACAAATGGTAA [CACACA_site1720]	10.1
CGCAACACTATTTGGGTGCTCTTCAAAAAAAAAAAA [GTGCAC_site9598]	8.56
CAATCAAATGGACACACACACACCTAAACATAAAAG [CACACA_site5524]	10.2
TAATTATGCCAACACACACACACACCCAACTAAAAA [CACACA_site8823]	10.2
AACAAATACGGACACACACACACACTAGAAAAAAAA [CACACA_site4442]	10.2
AGTATACTCGGACACACACACACATATATATATATA [CACACA_site5031]	10.2
TTCAAAGACACAATCACACACATACATAAATATACA [CACACA_site687]	9.84
TATTTATATTTATATACACACATATATACCTATATA [CACACA_site7820]	9.48
ACTTGTAAGAGACACACACACACACGGATATAAATA [CACACA_site6517]	10.1
TATTTATTAAAACACACACACACACCCACAAAATAA [CACACA_site241]	10.1
ATTAAACCGTGGGAGCACACACACACACACACACAT [TGCATGCA_negctrl_site72]	10.8
TACATACACAGACACACACACATATATATATATATA [CACACA_site3557]	9.89
TTATAAAAAAAAATAACACACAGACATAAGAATAAA [CACACA_site9383]	9.95
AGCTATTAATTTATTACATGCAAGATTAAAAGACTA [TGCATGCA_site281]	8.99
AACATAATAAAAATGGATATAATTCAAAGTTTGTAA [TGCATGCA_negctrl_site529]	9.25
CTTAAAGGGAAAAATACACACATATAAATATTATGT [CACACA_site2225]	9.47
TAAATTAAAAGACACACACACAAAAAAAAAAAAAAA [CACACA_site7131]	9.66
CAGAAATAGAGATACACACACACATATATTTATGTA [CACACA_site3968]	10.2
TATAACAAATAAAAATGTACATATATATAATATATA [XGTACX_site6173]	9.38
TACAGATATTATTGCACACATATAAAATACCCCCAA [CACACA_site6014]	9.89
AAAAAAAATTAAATAAATAAATATACACATATATAT [GTGCAC_negctrl_site394]	9.26
